According to PubChem BioAssay (EPA / NIEHS):
Several values for one entry are separate records, joined by “and”; a condition that tells them apart may be missing. Equal values may be shown once. Results filed as inconclusive are left out. Some structures have more than one record in an assay (separate samples or runs), and their calls can disagree. Activity calls are given as the source filed them. How the source made its calls, unless noted: active means hit-call score of the fitted dose curve at least 0.9, where 1 is the maximum; inconclusive means response in the unintended direction; inactive means score below 0.9.

Target: Estrogen receptor (Homo sapiens) (UniProt P03372)
Sequence (P03372 whole entry, looked up): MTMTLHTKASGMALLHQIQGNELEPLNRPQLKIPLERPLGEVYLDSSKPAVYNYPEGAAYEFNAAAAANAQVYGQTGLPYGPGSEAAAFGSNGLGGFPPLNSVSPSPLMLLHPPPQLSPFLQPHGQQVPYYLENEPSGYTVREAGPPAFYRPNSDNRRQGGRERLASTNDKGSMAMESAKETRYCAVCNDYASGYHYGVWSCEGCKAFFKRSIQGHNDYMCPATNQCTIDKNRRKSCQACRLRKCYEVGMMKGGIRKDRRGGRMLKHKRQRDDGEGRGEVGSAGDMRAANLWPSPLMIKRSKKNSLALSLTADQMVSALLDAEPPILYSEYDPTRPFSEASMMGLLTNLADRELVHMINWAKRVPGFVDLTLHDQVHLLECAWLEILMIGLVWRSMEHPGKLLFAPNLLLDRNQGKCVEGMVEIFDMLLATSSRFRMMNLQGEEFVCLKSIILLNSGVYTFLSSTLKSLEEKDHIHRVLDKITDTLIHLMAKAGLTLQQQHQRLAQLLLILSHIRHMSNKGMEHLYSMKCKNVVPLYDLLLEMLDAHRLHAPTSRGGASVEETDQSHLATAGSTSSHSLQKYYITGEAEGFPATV
Assay: ATG_hERa_XSP2: Attagene TRANS-FACTORIAL Multi-Species (XSP2) HepG2 Assay for human Estrogen Receptor (ERa) (AID 2283827)
Outline: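 Trans-activation of exogenous human ERa-Gal4 chimera read in HepG2 as reporter transcript after 24 h exposure; medium included 3 nM 6-alpha-fluorotestosterone and 1.5 nM norgestrel. Quantified by RT-PCR with capillary electrophoresis, positive-direction fitting against DMSO.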

SMILES | AC50 | outcome
C(=C(c1ccccc1)c1ccccc1)c1ccccc1 | 46.1 nM (active) | 
c1ccc(B(c2ccccc2)c2ccccc2)cc1 | 7.53 µM (active) and 3.43 µM (active) | 
C#C[C@]1(O)CC[C@H]2[C@@H]3CCc4cc(OC)ccc4[C@H]3CC[C@@]21C | 0.111 nM (active) and 0.0826 nM (active) | 
O=C(OCCOCCOCCOC(=O)c1ccccc1)c1ccccc1 | 26700 nM (active) | inactive

System: frog Estrogen Receptor (ER2), gene 100174814
Assay: ATG_frER2_XSP2: Attagene TRANS-FACTORIAL Multi-Species (XSP2) HepG2 Assay for frog Estrogen Receptor (ER2) (AID 2283828)
Outline: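 Read-out: reporter transcript levels by RT-PCR with 6-FAM primer extension, HpaI digestion and capillary electrophoresis, scored as induction over DMSO control. Transfected HepG2 carrying Xenopus ER2–GAL4 chimera; compounds incubated 24 h.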

SMILES | AC50 | outcome
C(=C(c1ccccc1)c1ccccc1)c1ccccc1 | 25.3 nM (active) | 
c1ccc(B(c2ccccc2)c2ccccc2)cc1 | 6.89 µM (active) and 5.72 µM (active) | 
C#C[C@]1(O)CC[C@H]2[C@@H]3CCc4cc(OC)ccc4[C@H]3CC[C@@]21C | 3.94 nM (active) and 1.23 nM (active) | 
O=C(OCCOCCOCCOC(=O)c1ccccc1)c1ccccc1 |  | inactive

Target: Peroxisome proliferator-activated receptor gamma (Homo sapiens) (UniProt P37231)
Sequence (P37231 whole entry, looked up): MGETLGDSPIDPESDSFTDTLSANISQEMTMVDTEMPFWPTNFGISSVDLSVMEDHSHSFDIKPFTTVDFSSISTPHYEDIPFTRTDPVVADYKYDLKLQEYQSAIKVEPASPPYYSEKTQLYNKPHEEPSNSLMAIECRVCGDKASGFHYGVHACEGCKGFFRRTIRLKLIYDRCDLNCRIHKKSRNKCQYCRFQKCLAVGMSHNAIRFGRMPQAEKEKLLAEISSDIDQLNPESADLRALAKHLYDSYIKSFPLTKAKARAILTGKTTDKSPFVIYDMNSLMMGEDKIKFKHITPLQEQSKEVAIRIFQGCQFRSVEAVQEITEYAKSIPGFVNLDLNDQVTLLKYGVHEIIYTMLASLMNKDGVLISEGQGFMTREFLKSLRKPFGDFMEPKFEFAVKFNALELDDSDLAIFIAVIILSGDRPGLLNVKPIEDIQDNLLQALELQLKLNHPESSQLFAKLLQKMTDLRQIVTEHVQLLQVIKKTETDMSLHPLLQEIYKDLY
Assay: ATG_hPPARg_XSP2: Attagene TRANS-FACTORIAL Multi-Species (XSP2) HepG2 Assay for human Peroxisome Proliferator-activated Receptor gamma (PPARg) (AID 2283829);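 further: actives raise reporter mRNA above DMSO so AC50 reflects PPARg activation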
Outline: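 Human HepG2 cells carried transiently transfected Gal4 reporter units and were treated with chemical for 24 h alongside androgen-receptor stimulants (3 nM 6-alpha-fluorotestosterone, 1.5 nM norgestrel). Reporter transcripts were detected by RT-PCR with capillary electrophoresis, analysed in the positive direction against DMSO.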

SMILES | outcome | AC50
C(=C(c1ccccc1)c1ccccc1)c1ccccc1 | inactive | 
c1ccc(B(c2ccccc2)c2ccccc2)cc1 |  | 60.6 µM (active) and 40.8 µM (active)
C#C[C@]1(O)CC[C@H]2[C@@H]3CCc4cc(OC)ccc4[C@H]3CC[C@@]21C | inactive | 
O=C(OCCOCCOCCOC(=O)c1ccccc1)c1ccccc1 | inactive | 46.3 µM (active)

Target: mouse Peroxisome Proliferator-activated Receptor gamma (PPARg), Pparg (gene 19016) (UniProt P37238)
Sequence (P37238 whole entry, looked up): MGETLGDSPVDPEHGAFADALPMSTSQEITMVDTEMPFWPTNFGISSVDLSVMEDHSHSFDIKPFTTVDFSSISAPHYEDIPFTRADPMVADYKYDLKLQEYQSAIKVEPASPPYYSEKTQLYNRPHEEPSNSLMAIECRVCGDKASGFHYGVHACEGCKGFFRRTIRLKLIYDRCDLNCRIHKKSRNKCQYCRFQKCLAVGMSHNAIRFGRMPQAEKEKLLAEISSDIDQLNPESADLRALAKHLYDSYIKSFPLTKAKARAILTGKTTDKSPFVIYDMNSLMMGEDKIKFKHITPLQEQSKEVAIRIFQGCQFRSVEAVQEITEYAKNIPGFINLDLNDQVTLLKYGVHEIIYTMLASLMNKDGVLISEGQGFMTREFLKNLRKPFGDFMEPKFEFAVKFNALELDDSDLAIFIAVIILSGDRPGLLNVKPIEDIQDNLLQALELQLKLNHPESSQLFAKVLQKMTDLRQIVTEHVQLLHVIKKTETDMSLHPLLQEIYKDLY
Assay: ATG_mPPARg_XSP2: Attagene TRANS-FACTORIAL Multi-Species (XSP2) HepG2 Assay for mouse Peroxisome Proliferator-activated Receptor gamma (PPARg) (AID 2283830);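 further: hits are gains in reporter mRNA above DMSO so AC50 marks activation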
Outline: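 Multiplexed TRANS reporter readout: after 24 h chemical exposure of transfected HepG2 cells (with 3 nM 6-alpha-fluorotestosterone, 1.5 nM norgestrel present), RNA reverse-transcribed, amplified, 6-FAM-labelled and resolved by capillary electrophoresis; mouse PPARg-Gal4 induction scored against DMSO.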

SMILES | outcome | AC50
C(=C(c1ccccc1)c1ccccc1)c1ccccc1 | inactive | 
c1ccc(B(c2ccccc2)c2ccccc2)cc1 |  | 65.6 µM (active) and 45.9 µM (active)
O=C(OCCOCCOCCOC(=O)c1ccccc1)c1ccccc1 | inactive | 58.5 µM (active)

Target: Nuclear receptor subfamily 1 group I member 2 (Mus musculus) (UniProt O54915)
Sequence (O54915 whole entry, looked up): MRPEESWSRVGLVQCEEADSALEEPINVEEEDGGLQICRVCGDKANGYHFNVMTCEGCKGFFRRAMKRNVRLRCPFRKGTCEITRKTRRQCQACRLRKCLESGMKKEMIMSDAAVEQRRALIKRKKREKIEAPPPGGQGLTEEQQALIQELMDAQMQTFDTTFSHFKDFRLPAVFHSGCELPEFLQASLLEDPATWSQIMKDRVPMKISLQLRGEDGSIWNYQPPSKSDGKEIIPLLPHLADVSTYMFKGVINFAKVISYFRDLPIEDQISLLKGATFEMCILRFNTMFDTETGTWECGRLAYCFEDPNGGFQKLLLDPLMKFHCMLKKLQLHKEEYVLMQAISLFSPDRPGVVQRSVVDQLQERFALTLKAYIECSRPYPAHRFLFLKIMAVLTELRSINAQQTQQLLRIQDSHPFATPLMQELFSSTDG
Assay: ATG_mPXR_XSP2: Attagene TRANS-FACTORIAL Multi-Species (XSP1) HepG2 Assay for mouse Pregnane X Receptor (PXR) (AID 2283831)
Outline: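 Fluorescence signals from capillary electrophoresis of RT-PCR-amplified reporter mRNA give the readout, gain-of-signal versus DMSO. Transfected HepG2 cells, 24 h dosing, medium contained 3 nM 6-alpha-fluorotestosterone and 1.5 nM norgestrel.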

SMILES | outcome | AC50
C(=C(c1ccccc1)c1ccccc1)c1ccccc1 | inactive | 
c1ccc(B(c2ccccc2)c2ccccc2)cc1 |  | 1.27 µM (active) and 4.39 µM (active)
C#C[C@]1(O)CC[C@H]2[C@@H]3CCc4cc(OC)ccc4[C@H]3CC[C@@]21C | inactive | 
O=C(OCCOCCOCCOC(=O)c1ccccc1)c1ccccc1 |  | 22.8 µM (active)

Target: zebrafish Thyroid Hormone Receptor alpha (TRa), thraa (gene 30670) (UniProt Q98867)
Sequence (Q98867 whole entry, looked up, the tested form may be a part): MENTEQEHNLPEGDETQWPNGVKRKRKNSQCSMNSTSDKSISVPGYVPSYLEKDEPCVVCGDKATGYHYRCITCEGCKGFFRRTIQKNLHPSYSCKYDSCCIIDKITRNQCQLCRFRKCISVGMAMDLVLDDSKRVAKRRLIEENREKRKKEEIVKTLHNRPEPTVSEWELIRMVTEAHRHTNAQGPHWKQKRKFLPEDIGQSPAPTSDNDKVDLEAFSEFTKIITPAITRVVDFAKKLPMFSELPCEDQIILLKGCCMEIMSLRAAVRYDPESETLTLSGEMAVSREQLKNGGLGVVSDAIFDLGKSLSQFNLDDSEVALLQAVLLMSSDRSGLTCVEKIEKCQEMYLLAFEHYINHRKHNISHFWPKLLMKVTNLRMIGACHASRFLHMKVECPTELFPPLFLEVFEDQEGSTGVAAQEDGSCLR
Assay: ATG_zfTRa_XSP2: Attagene TRANS-FACTORIAL Multi-Species (XSP1) HepG2 Assay for zebrafish Thyroid Hormone Receptor alpha (TRa) (AID 2283832);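 further: actives raise zebrafish TRa-Gal4 reporter transcript above DMSO baseline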
Outline: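 Chimeric zebrafish TRa-Gal4 activity read in transfected human HepG2 as GAL4-UAS reporter transcripts, 24 h post-dose, via RT-PCR with labeled primer extension and capillary electrophoresis. Medium also carries 3 nM 6-alpha-fluorotestosterone and 1.5 nM norgestrel; DMSO baseline.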

SMILES | outcome
c1ccc(B(c2ccccc2)c2ccccc2)cc1 | inactive
C#C[C@]1(O)CC[C@H]2[C@@H]3CCc4cc(OC)ccc4[C@H]3CC[C@@]21C | inactive
O=C(OCCOCCOCCOC(=O)c1ccccc1)c1ccccc1 | inactive

System: zebrafish Peroxisome Proliferator-activated Receptor gamma (PPARg), gene 557037
Assay: ATG_zfPPARg_XSP2: Attagene TRANS-FACTORIAL Multi-Species (XSP2) HepG2 Assay for zebrafish Peroxisome Proliferator-activated Receptor gamma (PPARg) (AID 2283833);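 further: reporter mRNA from a zebrafish PPARg GAL4 chimera measured by RT-PCR and capillary electrophoresis; actives increase reporter signal over DMSO so AC50 reflects activation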
Outline: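 HepG2, transient MRTU transfection, 24 h compound; zfPPARg-GAL4 reporter mRNA by RT-PCR + capillary electrophoresis; gain-of-signal vs DMSO.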

SMILES | outcome | AC50
C(=C(c1ccccc1)c1ccccc1)c1ccccc1 | inactive | 
c1ccc(B(c2ccccc2)c2ccccc2)cc1 |  | 100 µM (active)
O=C(OCCOCCOCCOC(=O)c1ccccc1)c1ccccc1 | inactive | 

System: turtle Thyroid Hormone Receptor, alpha (TRa), gene 101949057
Assay: ATG_trTRa_XSP2: Attagene TRANS-FACTORIAL Multi-Species (XSP1) HepG2 Assay for turtle Thyroid Hormone Receptor, alpha (TRa) (AID 2283834);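 further: hits raise reporter mRNA over the DMSO baseline so AC50 marks activators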
Outline: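 Multiplexed TRANS reporter assay; HepG2 carrying NR-Gal4 constructs treated 24 h. mRNA of the GAL4-UAS reporter quantified via labelled RT-PCR fragments on a genetic analyzer, vs DMSO negative control.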

SMILES | outcome
C(=C(c1ccccc1)c1ccccc1)c1ccccc1 | inactive
c1ccc(B(c2ccccc2)c2ccccc2)cc1 | inactive
C#C[C@]1(O)CC[C@H]2[C@@H]3CCc4cc(OC)ccc4[C@H]3CC[C@@]21C | inactive
O=C(OCCOCCOCCOC(=O)c1ccccc1)c1ccccc1 | inactive

System: not listed separately
Assay: ATG_M_61_XSP2: Attagene TRANS-FACTORIAL Multi-Species (XSP2) HepG2 Assay for M61 Transcription Factor (Internal Marker) (AID 2283835; active means hit-call score of the fitted dose curve at least 0.9, where 1 is the maximum; inactive means score below 0.9;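 further: active means a rise in signal above the DMSO baseline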)
Outline: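 Internal background marker, read as RT-PCR/capillary-electrophoresis reporter mRNA 24 h post-dose in transiently transfected HepG2 cells. Androgen receptor stimulated with 3 nM 6-alpha-fluorotestosterone plus 1.5 nM norgestrel; gain of signal versus DMSO analysed.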

SMILES | outcome
C(=C(c1ccccc1)c1ccccc1)c1ccccc1 | inactive
c1ccc(B(c2ccccc2)c2ccccc2)cc1 | inactive
C#C[C@]1(O)CC[C@H]2[C@@H]3CCc4cc(OC)ccc4[C@H]3CC[C@@]21C | inactive
O=C(OCCOCCOCCOC(=O)c1ccccc1)c1ccccc1 | inactive
